For 37 compounds, cytotoxicity call results are on record in the antibiotic and cytotoxicity screens of Wong et al. (2023).

About 1,500 (3.8%) of roughly 39,000 compounds were called active. The full list was thinned out, with actives kept by preference.

This test relates to HSkMC (human skeletal muscle cells). The experiment in a line: cytotoxicity call (relative viability < 0.9). The settings on record: 10 µM.
Take `CCCN(C)C[C@H]1OCCCC[C@H](C)Oc2ccc(NC(=O)Nc3ccc(C(F)(F)F)cc3)cc2C(=O)N([C@@H](C)CO)C[C@H]1C`: the cytotoxicity call was “inactive”.
As for `C[C@H]1CN([C@@H](C)CO)C(=O)c2cccc(NC(=O)Nc3ccc(F)cc3)c2O[C@H]1CN(C)Cc1ccc(Cl)c(Cl)c1`, the entry is “inactive”; as for `O=C(C[C@@H]1CC[C@H]2[C@@H](COC[C@H](O)CN2S(=O)(=O)c2ccc(F)cc2)O1)N[C@H]1CCN(Cc2ccccc2)C1`, “inactive”; as for `CCC(=O)N1Cc2cc(C(=O)Nc3nccs3)nc(-c3cccc(-c4ccccc4OC)c3)c2[C@H]1CCO`, “active”.
As for `Cc1noc(C)c1S(=O)(=O)Nc1ccc2c(c1)C(=O)N([C@H](C)CO)C[C@H](C)[C@@H](CN(C)C(=O)Nc1cccc3ccccc13)OCCCC[C@H](C)O2`, the entry is “active”; as for `C[C@@H]1CCCCO[C@@H](CN(C)S(=O)(=O)c2ccc(F)cc2)[C@H](C)CN([C@H](C)CO)C(=O)c2cc(NS(=O)(=O)c3ccc(Cl)cc3)ccc2O1`, “inactive”.
In the case of `COc1cccc2c1C(=O)c1c(O)c3c(c(O)c1C2=O)CC(O)(C(C)=O)CC3OC1CC(N)C(O)C(C)O1.Cl` (configuration not stated) it was “inactive”; in that of `C[C@@H]1CCCCO[C@@H](CN(C)C(=O)Nc2cccc3ccccc23)[C@@H](C)CN([C@H](C)CO)C(=O)c2cc(NS(=O)(=O)c3ccc(F)cc3)ccc2O1`, “inactive”.
`CCCCCCc1nc(CCCc2cc3c(c(CCCCCC)n2)[Si](C(C)C)(C(C)C)O[C@H]3c2ccccc2)cc2c1[Si](C(C)C)(C(C)C)O[C@H]2c1ccccc1`: the cytotoxicity call is “inactive”.
For the compound `CCOC(=O)[C@H]1C/C=C/C[C@H](C(=O)OCC)C(=O)O[C@H]2[C@@H](OC)O[C@H](CO)[C@@H](OC(=O)Nc3ccccc3)[C@@H]2OC1=O`, the cytotoxicity call is “inactive”.
In the case of `COc1ncc(NC(=O)C2CC2)c(OC)n1` it was “inactive”; in that of `C[C@@H]1CN([C@H](C)CO)C(=O)c2cc(NS(=O)(=O)c3cccs3)ccc2O[C@@H]1CN(C)Cc1ccc(Cl)c(Cl)c1`, “inactive”; in that of `C[C@@H]1CN([C@@H](C)CO)C(=O)Cc2cc(NS(C)(=O)=O)ccc2O[C@H]1CN(C)S(=O)(=O)c1ccc(F)cc1`, “inactive”.
Regarding `COCCNC(=O)C[C@@H]1CC[C@@H](NS(=O)(=O)c2ccc(C)cc2)[C@H](CO)O1`, the cytotoxicity call was “inactive”.
Regarding `COc1ccc(S(=O)(=O)Nc2ccc3c(c2)CC(=O)N([C@@H](C)CO)C[C@@H](C)[C@@H](CN(C)Cc2ccc(-c4ccccc4)cc2)O3)cc1`, the cytotoxicity call was “inactive”.
As for `C[C@@H](NC(=O)C[C@@H]1CC[C@H](NC(=O)CN2CCOCC2)[C@@H](CO)O1)c1ccccc1`, the entry is “inactive”; as for `C[C@H](CO)N1C[C@H](C)[C@H](CN(C)Cc2ccc(F)cc2)Oc2cc(C#CC(C)(C)O)ccc2S1(=O)=O`, “inactive”.
Regarding `C[C@H](CO)N1C[C@H](C)[C@H](CN(C)Cc2ccc(Oc3ccccc3)cc2)Oc2ccc(NS(=O)(=O)c3ccccc3)cc2CC1=O`, the cytotoxicity call is “inactive”.
In the case of `C[C@@H]1CN([C@@H](C)CO)C(=O)c2cc(NC(=O)Nc3ccc(C(F)(F)F)cc3)ccc2O[C@H]1CN(C)Cc1ccc(Oc2ccccc2)cc1` it was “active”.
As to `CC(C)NC(=O)N[C@@H]1C=C[C@@H](CC(=O)O)O[C@@H]1CO`, the cytotoxicity call was “inactive”.
In the case of `C[C@H]1CN([C@@H](C)CO)C(=O)c2cc(NC(=O)Nc3ccc(C(F)(F)F)cc3)ccc2O[C@H]1CN(C)Cc1ccc(C(F)(F)F)cc1` it was “active”; in that of `C[C@H]1CN([C@@H](C)CO)C(=O)c2cccc(NC(=O)Nc3cccc4ccccc34)c2O[C@H]1CN(C)C(=O)Nc1cccc2ccccc12`, “inactive”.
Turning to `COc1ccc2c3c([nH]c2c1)[C@@H](CO)N(C[C@]13CN(CC2CCCCC2)C1)C(=O)Nc1cccc(c1)F`, the cytotoxicity call is “active”.
As for `O=C(O)c1ccc(N2CCCS2(=O)=O)cc1`, the entry is “inactive”.
In the case of `C[C@@H]1CCCCO[C@@H](CN(C)C(=O)CCC(F)(F)F)[C@H](C)CN([C@@H](C)CO)C(=O)c2cc(NS(=O)(=O)c3ccccc3)ccc2O1` it was “inactive”; in that of `C[C@@H]1CCCCO[C@@H](CN(C)Cc2ccc(C(=O)O)cc2)[C@@H](C)CN([C@H](C)CO)C(=O)c2cc(NC(=O)CCC(F)(F)F)ccc2O1`, “inactive”; in that of `COc1ccc(S(=O)(=O)Nc2ccc3c(c2)C(=O)N([C@@H](C)CO)C[C@H](C)[C@@H](CN(C)C(=O)Nc2ccc(C(F)(F)F)cc2)OCCCC[C@@H](C)O3)cc1`, “inactive”.
As to `C[C@@H]1CN([C@H](C)CO)C(=O)Cc2cc(NC(=O)CCC(F)(F)F)ccc2O[C@H]1CN(C)Cc1ccc(Cl)c(Cl)c1`, the cytotoxicity call is “inactive”.
As for `COc1ccccc1-c1cccc(-c2nc(C(=O)NCc3ccncc3)cc3c2[C@@H](CCO)N([S@@](=O)C(C)(C)C)C3)c1`, the entry is “inactive”; as for `NS(=O)(=O)OC[C@H]1C[C@@H](Nc2ccnc3cc(-c4cccc(SC(F)(F)F)c4)nn23)[C@H](O)[C@@H]1O`, “active”; as for `COc1ccc(S(=O)(=O)Nc2ccc3c(c2)CC(=O)N([C@@H](C)CO)C[C@H](C)[C@@H](CN(C)S(=O)(=O)c2cn(C)cn2)O3)cc1`, “inactive”.
In the case of `COc1ccc(S(=O)(=O)Nc2ccc3c(c2)C(=O)N([C@@H](C)CO)C[C@H](C)[C@H](CN(C)Cc2ccc(Cl)c(Cl)c2)OCCCC[C@@H](C)O3)cc1` it was “active”; in that of `C[C@H](CO)N1C[C@H](C)[C@@H](CN(C)C(=O)Nc2ccc3c(c2)OCO3)Oc2c(NC(=O)Nc3ccc(C(F)(F)F)cc3)cccc2C1=O`, “active”; in that of `COc1ccc([Si](C)(C)[C@@H]2[C@@H](CCn3cc(CCO)nn3)O[C@]3(C(=O)N(Cc4cccc(N5C(=O)c6cccc7cccc5c67)c4)c4ccccc43)[C@H]2C)cc1`, “active”.
As for `C[C@H](CO)N1C[C@H](C)[C@@H](CN(C)Cc2ccc(-c3ccccc3)cc2)Oc2ccc(NC(=O)Nc3ccc(F)cc3)cc2CC1=O`, the entry is “inactive”; as for `CC(C)NC(=O)N(C)C[C@@H]1Oc2ccc(NC(=O)NC3CCCCC3)cc2C(=O)N([C@H](C)CO)C[C@@H]1C`, “inactive”; as for `Cc1noc(C)c1NC(=O)N(C)C[C@H]1OCCCC[C@@H](C)Oc2ccc(NS(=O)(=O)c3cccs3)cc2C(=O)N([C@H](C)CO)C[C@@H]1C`, “inactive”.
